In PubChem BioAssay AID1159580 (chemical genetic matrix, 2015):
Where “and” joins values, the source holds several entries; their conditions need not be identical. Equal entries are not always repeated. Among all 5,500 compounds or so, about 2,000 (36%) were called active. Inconclusive results (about 18%) are left out. Rule as the data show it: active = normalized growth mostly below about 0.91 (no sharp cut-off); inconclusive = no clear call, values can overlap the other calls; inactive = mostly above about 0.92. The list shows a part of the results.

Assay: chemical genetic growth profiling, strain panel (AID 1159580);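 also: tested at 20 µM; growth read once vehicle control cultures reached saturation at 30 °C; 1 = growth at the plate median or of vehicle wells; lower values mean less growth of the strain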
Conditions: S. cerevisiae deletion strains, growth OD

Measured: normalized growth

Cc1c(C(N)=O)cc([N+](=O)[O-])cc1[N+](=O)[O-]
inactive: locus YAL021C, strain ccr4, stronger effect = lower value 0.995 | locus YAL026C, strain drs2, stronger effect = lower value 1.04 | locus YAL030W, strain snc1, stronger effect = lower value 1.01 | locus YBL061C, strain skt5, stronger effect = lower value 1.02 | locus YBR009C, strain hhf1, stronger effect = lower value 1.08 | locus YBR021W, strain FUR4, stronger effect = lower value 0.969 | locus YBR023C, strain chs3, stronger effect = lower value 1.03 | locus YBR171W, strain sec66, stronger effect = lower value 1.01 | locus YBR229C, strain ROT2, stronger effect = lower value 0.986 | locus YBR231C, strain swc5, stronger effect = lower value 0.996 | locus YBR279W, strain paf1, stronger effect = lower value 1.02 | locus YCL011C, strain gbp2, stronger effect = lower value 1.03 | locus YCL016C, strain dcc1, stronger effect = lower value 1.04 | locus YCL029C, strain bik1, stronger effect = lower value 0.977 | locus YCL061C, strain MRC1, stronger effect = lower value 1.03 | locus YCL069W, strain vba3, stronger effect = lower value 1.02 | locus YCR088W, strain abp1, stronger effect = lower value 1.01 | locus YDL005C, strain med2, stronger effect = lower value 1.02 | locus YDL035C, strain GPR1, stronger effect = lower value 0.994 | locus YDL040C, strain nat1, stronger effect = lower value 1.02 | locus YDL074C, strain BRE1, stronger effect = lower value 1.01 | locus YDL101C, strain DUN1, stronger effect = lower value 0.99 | locus YDL134C, strain PPH21, stronger effect = lower value 0.97 | locus YDL185W, strain tfp1, stronger effect = lower value 0.967 | locus YDL192W, strain arf1, stronger effect = lower value 0.966 | locus YDR001C, strain nth1, stronger effect = lower value 1.01 | locus YDR069C, strain doa4, stronger effect = lower value 0.997 | locus YDR101C, strain arx1, stronger effect = lower value 1 | locus YDR137W, strain rgp1, stronger effect = lower value 1.04 | locus YDR150W, strain NUM1, stronger effect = lower value 0.99 | locus YDR159W, strain sac3, stronger effect = lower value 0.991 | locus YDR162C, strain NBP2, stronger effect = lower value 0.994 | locus YDR195W, strain ref2 1.02 | locus YDR297W, strain sur2, stronger effect = lower value 1.01 | locus YDR318W, strain mcm21, stronger effect = lower value 0.983 | locus YDR334W, strain swr1, stronger effect = lower value 1.02 | locus YDR335W, strain msn5, stronger effect = lower value 1.03 | locus YDR388W, stronger effect = lower value 0.982 | locus YDR392W, strain spt3, stronger effect = lower value 1 | locus YDR502C, strain sam2, stronger effect = lower value 1 | locus YEL003W, strain gim4, stronger effect = lower value 1.03 | locus YEL037C, strain rad23, stronger effect = lower value 1.02 | locus YEL061C, strain CIN8 (second series), stronger effect = lower value 1.02 | locus YEL061C, strain CIN8, stronger effect = lower value 0.99 | locus YER015W, strain faa2, stronger effect = lower value 1.01 | locus YER016W, strain bim1, stronger effect = lower value 1.01 | locus YER110C, stronger effect = lower value 0.965 | locus YER111C, strain swi4, stronger effect = lower value 1.02 | locus YER155C, strain BEM2 (second series), stronger effect = lower value 0.978 | locus YER155C, strain BEM2, stronger effect = lower value 0.987 | locus YER167W, strain BCK2, stronger effect = lower value 0.99 | locus YFR010W, strain ubp6, stronger effect = lower value 1.03 | locus YGL078C, strain dbp3, stronger effect = lower value 0.98 | locus YGL086W, strain mad1, stronger effect = lower value 0.994 | locus YGL167C, strain pmr1, stronger effect = lower value 1.03 | locus YGL173C, strain kem1, stronger effect = lower value 1.01 | locus YGL227W, strain vid30, stronger effect = lower value 1.01 | locus YGL240W, strain doc1, stronger effect = lower value 1 | locus YGL248W, strain PDE1, stronger effect = lower value 1 | locus YGL253W, strain hxk2, stronger effect = lower value 1.02 | locus YGR078C, strain PAC10, stronger effect = lower value 1 | locus YGR135W, strain pre9, stronger effect = lower value 0.977 | locus YGR252W, strain gcn5, stronger effect = lower value 0.945 | locus YHR013C, strain ard1, stronger effect = lower value 1.07 | locus YHR027C, strain rpn1, stronger effect = lower value 1.02 | locus YHR030C, strain SLT2, stronger effect = lower value 0.98 and 1.04 | locus YHR079C, strain IRE1 (second series), stronger effect = lower value 0.984 | locus YHR079C, strain IRE1, stronger effect = lower value 1.04 | locus YHR094C, strain hxt1, stronger effect = lower value 0.977 | locus YHR129C, strain ARP1, stronger effect = lower value 0.993 | locus YHR142W, strain chs7, stronger effect = lower value 1.02 | locus YHR200W, strain rpn10, stronger effect = lower value 0.98 | locus YIL066C, strain RNR3, stronger effect = lower value 0.988 | locus YIL073C, strain SPO22, stronger effect = lower value 0.95 | locus YIL125W, strain kgd1, stronger effect = lower value 0.99 | locus YIR030C, strain dcg1, stronger effect = lower value 0.984 | locus YJL092W, strain hpr5, stronger effect = lower value 1.02 | locus YJL095W, strain BCK1 (second series), stronger effect = lower value 1.04 | locus YJL095W, strain BCK1, stronger effect = lower value 1.02 and 1.05 | locus YJL115W, strain asf1, stronger effect = lower value 1.03 | locus YJL129C, strain trk1, stronger effect = lower value 1.05 | locus YJL134W, strain LCB3, stronger effect = lower value 0.991 | locus YJL154C, strain vps35, stronger effect = lower value 1.01 | locus YJL164C, strain tpk1, stronger effect = lower value 1.06 | locus YJL166W, strain qcr8, stronger effect = lower value 1.02 | locus YJL168C, strain set2, stronger effect = lower value 0.979 | locus YJL187C, strain SWE1 (second series), stronger effect = lower value 0.999 | locus YJL187C, strain SWE1, stronger effect = lower value 1.01 | locus YJR043C, strain POL32, stronger effect = lower value 1.02
